Compound activity: PubChem BioAssay, The Scripps Research Institute Molecular Screening Center
The list is not random: actives were taken first. Their share in the collection is about 3.4%.
MITF primary – human MITF inhibition, primary screen | inhibition, % at 2.6 µM | AlphaScreen MITF homodimerization, bead proximity signal | O75030 | hit rate 0.91% among 650,000; in the data active means inhibition above about 50%
Target sequence (O75030 whole entry, looked up): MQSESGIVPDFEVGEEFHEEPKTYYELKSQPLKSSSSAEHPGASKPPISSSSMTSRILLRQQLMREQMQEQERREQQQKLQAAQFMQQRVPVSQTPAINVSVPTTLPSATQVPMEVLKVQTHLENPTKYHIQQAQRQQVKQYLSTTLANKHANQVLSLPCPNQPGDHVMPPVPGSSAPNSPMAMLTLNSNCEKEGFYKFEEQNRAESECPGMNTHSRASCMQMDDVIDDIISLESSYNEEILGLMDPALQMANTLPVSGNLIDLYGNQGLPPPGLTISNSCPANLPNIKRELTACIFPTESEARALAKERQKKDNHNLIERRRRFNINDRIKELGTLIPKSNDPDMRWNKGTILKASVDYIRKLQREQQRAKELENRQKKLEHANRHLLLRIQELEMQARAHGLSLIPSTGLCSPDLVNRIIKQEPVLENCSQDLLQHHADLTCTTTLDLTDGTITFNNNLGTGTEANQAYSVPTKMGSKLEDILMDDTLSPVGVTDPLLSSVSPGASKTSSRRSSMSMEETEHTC
GPR151 activ – activates the human receptor GPR151; Q8TDV0; PathHunter beta-arrestin GPR151 cells, luminescence; activation, % at 11.2 µM; hit rate 1% among 650,000; AID 1508602; in the data active means activation above about 4.9%
FBW7 activator – human FBW7 E3 ligase activation, primary screen | Q969H0 | AlphaScreen FBW7–phospho-cyclin E peptide binding, activator screen | normalized activity (activation), % at 26.1 µM | hit rate 0.13% among 650,000; in the data active means normalized activity above about 1.9%;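 further: purified mutant Fbw7 with reduced substrate affinity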
TEAD-YAP inh – TEAD-YAP interaction inhibition; HEK-TIYL cells, TEAD-Gal4/YAP UAS-luciferase luminescence; inhibition, % at 9.12 µM; hit rate 1.4% among 640,000; AID 1259422; in the data active means inhibition above about 32%
MITF confirm – confirmation of human MITF inhibitors | shares compounds with MITF primary | AlphaScreen MITF homodimerization, biotin/His-MITF beads | inhibition, % at 2.6 µM | hit rate 16% among 4,700;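 active means inhibition above a cutoff derived from the DMSO control wells, cut at about 28% in these data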;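 further: inhibitors lower the bead chemiluminescence by keeping MITF from dimerizing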
AS interf DR – counter-screen: compounds optically interfering with AlphaScreen; shares compounds with MITF primary; AlphaScreen optical interference counterscreen, cell-free; IC50, µM; hit rate 6% among 480; call rule not given here
AS interf ctr – counter-screen: compounds optically interfering with AlphaScreen | shares compounds with MITF primary | LysRS AlphaScreen counterscreen, signal interference, triplicate | inhibition, % at 2.6 µM | hit rate 7.6% among 4,700 | AID 1259376;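 active means inhibition above a cutoff derived from the DMSO control wells, cut at about 30% in these data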
Large screens that a line does not name were inactive (follow-up assays come after a bar, where shown).

COc1cc(CN2CCNCC2)cc2c1OCO2	none
CN1CC=C(c2noc(CCC(=O)Nc3cccc(Cl)c3)n2)CC1	FBW7 activator 1.9
CC(=O)c1ccc(N2CCN(Cc3cccc(C)c3)CC2)cc1	none
COc1ccccc1CN1CCN(Cc2cccc(Cl)c2)CC1	MITF primary 69 | MITF confirm inactive | AS interf ctr inactive
Fc1ccc(CN2CCN(Cc3ccc(Cl)cc3)CC2)cc1	MITF primary 68 | MITF confirm inactive | AS interf ctr inactive
C[CH2][Hg][S]c1ccccc1C(=O)O	TEAD-YAP inh 74
CC(C)CCn1c(=O)c(C(=O)Nc2ccccc2)c(O)c2ccccc21	none
COc1cccc(CN2CCN(C)CC2)c1OC	none
Cc1sc2nc(C)n(C3CCNCC3)c(=O)c2c1C	none
CCCN1CCC[C@@H]2Cc3nc(N)ncc3C[C@H]21	none
COc1ccccc1N1CCN(Cc2ccc(F)cc2)CC1	none
CC(=O)NC1C(OC2OC(CC(O)C3OC(n4ccc(=O)[nH]c4=O)C(O)C3O)C(O)C(O)C2NC(=O)/C=C\CCCCCCCCCC(C)C)OC(CO)C(O)C1O (centres undefined)	TEAD-YAP inh 64
COc1ccccc1CN1CCN(Cc2ccc(SC)cc2)CC1	MITF primary 81 | MITF confirm inactive | AS interf ctr inactive
CC(=O)[O][Hg][c]1ccccc1	TEAD-YAP inh 98
CCCCc1nc2ccccc2c(=O)n1-c1ccccc1O	none
COc1ccccc1CN1CCN(Cc2ccc(F)cc2)CC1	MITF primary 81 | MITF confirm inactive | AS interf ctr inactive
CSc1ccc(CN2CCN(Cc3ccccc3Br)CC2)cc1	MITF primary 75 | MITF confirm inactive | AS interf ctr inactive
CCCCn1c(C)c(C(=O)OCC)c2cc(OC(=O)c3cccc([N+](=O)[O-])c3)c3ccccc3c21	none
C[C@]12CC[C@H]3[C@@H](CC[C@]4(O)C[C@@H](O)CC[C@]34C=O)[C@@]1(O)CC[C@@H]2C1=CC(=O)OC1	TEAD-YAP inh 101
COc1cccc(CN2CCN(c3ccc(C(C)=O)cc3)CC2)c1	MITF primary 64 | MITF confirm inactive | AS interf ctr inactive
CCC(C)N1CCN(Cc2cccc(C)c2)CC1 (centres undefined)	none
O=C1CCCCC1P(=S)(c1ccccc1)N1CCOCC1 (centres undefined)	none
Cc1c(O)c(O)cc2c1CC=C1[C@@]2(C)CC[C@@]2(C)C3C[C@](C)(C(=O)O)CC[C@]3(C)CC[C@]12C (some centres undefined)	TEAD-YAP inh 56
FC(F)(F)C1(C(F)(F)F)NC2C(Br)CC1C2Cl (centres undefined)	none
CO[C@@H]1C[C@@H](C[C@H]2CC[C@H](C)[C@H]([C@@H](C)C(=O)O)O2)O[C@]2(O[C@](C)([C@H]3CC[C@@](C)([C@@H]4O[C@@H]([C@H]5O[C@@](O)(CO)[C@H](C)C[C@@H]5C)C[C@@H]4C)O3)C[C@H]2C)[C@@H]1C	TEAD-YAP inh 77
CCOc1ccc(NC(=O)CN2C(=O)C(C)N=C(c3ccccc3)c3ccccc32)cc1 (centres undefined)	none
CC(C)N1CCN(Cc2ccccc2[N+](=O)[O-])CC1	MITF primary 63 | MITF confirm inactive | AS interf ctr inactive
CCN1CCC(O)(c2ccccc2)C(C(=O)c2ccccc2)C1 (centres undefined)	FBW7 activator 2.0
O=C(Cc1noc2ccccc12)N1CCN(Cc2nc3ccccc3[nH]2)CC1	MITF primary 77 | MITF confirm inactive | AS interf ctr inactive
CCN1CCN(Cc2ccc(OC)cc2OC)CC1	none
CC(=O)[C@H]1CCC2C3CC[C@H]4C[C@H](O)CC[C@]4(C)C3CC[C@@]21C (some centres undefined)	none
N#Cc1nnn(-c2nonc2N)c1N	none
CCN1/C(=C/C=C/c2oc3ccc(-c4ccccc4)cc3[n+]2CC)Oc2ccc(-c3ccccc3)cc21 (tested in a mixture with another compound)	TEAD-YAP inh 82
CC(=O)c1ccc(N2CCN(Cc3ccc(F)cc3F)CC2)cc1	MITF primary 55 | MITF confirm inactive | AS interf ctr inactive
Fc1ccc(CN2CCN(Cc3ccccc3)CC2)cc1	MITF primary 59 | MITF confirm inactive | AS interf ctr inactive
Cc1cc(C)c(N2C(=O)CC(=O)NC2=O)c(C)c1	none
O=C1/C(=C/c2cccnc2)N2CCC1CC2	none
CCc1ccc(CN2CCN(Cc3ccccc3Br)CC2)cc1	MITF primary 57 | MITF confirm inactive | AS interf ctr inactive
Cc1nn(-c2ccccc2)c2c1C(c1ccc(Br)cc1)SCC(=O)N2 (centres undefined)	none
CCOC(=O)C1C2NC(=S)N(c3ccc(C)cc3)C1(C)Oc1c(OCC)cccc12 (centres undefined)	MITF primary 53 | MITF confirm 41 | AS interf ctr inactive
COc1ccc(F)c(CN2CCN(CC(C)C)C(CCO)C2)c1 (centres undefined)	none
CCOc1ccc(CN2CCN(Cc3ccc(Cl)cc3)CC2)cc1	MITF primary 58 | MITF confirm inactive | AS interf ctr inactive
O=C(Nc1ccc(Br)cc1F)C(Cl)(Cl)Cl	none
NC(Cc1cc(O)c(O)cc1O)C(=O)O (centres undefined)	MITF primary 62
O=[N+]([O-])c1ccc(N2CCN(Cc3cc(F)ccc3F)CC2)cc1	MITF primary 58 | MITF confirm inactive | AS interf ctr inactive
CCc1ccc(CN2CCN(Cc3ccc(CC)cc3)CC2)cc1	MITF primary 67 | MITF confirm inactive | AS interf ctr inactive
O=c1c2ccccc2nc(/C=C/c2cccc([N+](=O)[O-])c2)n1-c1ccc(F)cc1Cl	none
C[C@]12CC[C@H](O)C[C@H]1CC[C@@H]1[C@@H]2CC[C@]2(C)[C@@H](C3=CC(=O)OC3)[C@@H](O)C[C@]12O	TEAD-YAP inh 95
CCOc1ccc(CN2CCN(Cc3ccccc3C)CC2)cc1	MITF primary 64 | MITF confirm inactive | AS interf ctr inactive
CC[C@@]1(O)C(=O)OCc2c1cc1n(c2=O)Cc2cc3c(O)cccc3nc2-1	TEAD-YAP inh 78
C=CCN1C(=O)C2(C(C#N)=C(N)OC(C)=C2C(=O)OCC)c2ccccc21 (centres undefined)	none
CN1CC=C(c2noc(CCC(=O)N3CCN(c4ncccn4)CC3)n2)CC1	none
COc1ccc(C(=O)C2CCCN(Cc3cc(C)[nH]n3)C2)c(OC)c1 (centres undefined)	none
CCN(CC)P(=S)(c1n(C)cc[n+]1C)N(CC)CC	none
